# Assay outcomes as filed in PubChem BioAssay.
# Compounds with a hit are over-represented: about 5.2% of the library has one in this group of screens.
# VDR inh: Inhibitors of the vitamin D receptor (VDR): qHTS. Vitamin D3 receptor (Homo sapiens), P11473. VDR-SRC2-3 peptide fluorescence polarization, 2 h. Potency, µM, without a hit: max response, negative = inhibition, usual class: inhibitors. 0.93% of 400,000 active. AID 504847, 2011; also: potency is read from the fitted curve at half-maximal effect; % is scaled to controls: 0 for no effect and ±100 for the full control effect
# Target sequence (P11473 whole entry, looked up): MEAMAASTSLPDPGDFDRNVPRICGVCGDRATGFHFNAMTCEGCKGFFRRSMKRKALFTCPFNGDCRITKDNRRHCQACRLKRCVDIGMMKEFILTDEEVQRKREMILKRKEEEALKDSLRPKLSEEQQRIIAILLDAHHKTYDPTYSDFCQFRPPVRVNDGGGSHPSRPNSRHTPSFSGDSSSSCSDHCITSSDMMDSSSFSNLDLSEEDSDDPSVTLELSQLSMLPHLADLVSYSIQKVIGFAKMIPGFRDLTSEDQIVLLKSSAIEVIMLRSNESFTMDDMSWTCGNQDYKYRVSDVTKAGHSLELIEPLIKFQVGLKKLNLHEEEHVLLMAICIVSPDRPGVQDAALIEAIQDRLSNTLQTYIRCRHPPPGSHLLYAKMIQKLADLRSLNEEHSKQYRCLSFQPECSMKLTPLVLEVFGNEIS
#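 Fluorescence polarization assay of small-molecule disruption of VDR binding to coregulator peptide SRC2-3. Compounds and controls pin-transferred, then read after 2 h incubation at ambient room temperature.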
# Sfp PPTase inh: qHTS Assay for Inhibitors of Bacillus subtilis Sfp phosphopantetheinyl transferase (PPTase); AID 1490, 2009; 3.5% of 310,000 active; Biochemical Sfp PPTase activity, qHTS; 4'-phosphopantetheinyl transferase ffp (Bacillus subtilis), Q9F4F7; Potency, µM, for inactives: largest response in the series, negative = inhibition, hits mostly inhibitors;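 also: the enzyme is Sfp with the accession as filed and its product quenches rhodamine fluorescence; potency is read from the fitted curve at half-maximal effect; 0% = enzyme reaction without inhibitor and -100% = no enzyme wells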
#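 Fluorescence-quenching assay: 15 nM Sfp-PPTase preincubated 15 min at room temperature with compound, then 5 uM rhodamine-CoA and 12.5 uM BHQ-2-labelled YbbR peptide added. Fluorescence (ex 525/em 598 nm) read at start and after 30 min; difference gives rate.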
# PLK1 PBD block: qHTS for Inhibitors of PLK1-PDB (polo-like kinase 1 - polo-box domain): Primary Screen; Serine/threonine-protein kinase PLK1 (Homo sapiens), P53350; Plk1 PBD binding of FITC phosphopeptide, fluorescence polarization; Potency, µM, without a hit: max response, negative = inhibition, hits mostly inhibitors; 2.8% of 360,000 active; AID 720504, 2013; also: potency is read from the fitted curve at half-maximal effect; series mostly up to about 57 µM; % is scaled to controls: 0 for no effect and ±100 for the full control effect; nearly all actives have a fitted effect of over 65% in size
# TrxR1 inh: qHTS Assay for Inhibitors of Mammalian Selenoprotein Thioredoxin Reductase 1 (TrxR1): qHTS; AID 588453, 2011; 1% of 390,000 active; Thioredoxin reductase 1, cytoplasmic (Rattus norvegicus), O89049; Potency, µM (titrated, usually from 114 µM), for inactives: top-dose activity change, negative = inhibition, usual class: inhibitors; recombinant rTrxR1, NADPH fluorescence consumption, selenite substrate; also: potency is read from the fitted curve at half-maximal effect; % is scaled to controls: 0 for no effect and ±100 for the full control effect; nearly all actives have a fitted effect of over 65% in size
#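 Rat TrxR1 (90 nM in the dispensed reagent) was pre-reduced with 400 uM NADPH for 5 min at room temperature, then incubated with compound for 15 min. After 400 uM selenite was added, NADPH fluorescence (Ex 340/Em 450 nm) was followed for 8 min.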
# TrxR1 substrate: qHTS Assay for Substrates of Mammalian Selenoprotein Thioredoxin Reductase 1 (TrxR1): qHTS; purified TrxR1 substrate turnover, NADPH consumption readout; 0.01% of 390,000 active; Potency, µM (top dose mostly 114 µM), for the others: top-dose activity change, negative = substrate turnover; AID 588456, 2011; Thioredoxin reductase 1, cytoplasmic (Rattus norvegicus), O89049; also: potency is read from the fitted curve at half-maximal effect; % is scaled to controls: 0 for no effect and ±100 for the full control effect; nearly all actives have a fitted effect of over 50% in size
#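 Rat TrxR1, dispensed at 90 nM, was prereduced with 400 uM NADPH (final) for 5 min at ~22 deg C, then incubated with compound 15 min before 400 uM selenite. A first-read NADPH fluorescence drop versus no-compound background flagged substrates.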
# mIDH1 inhibitor: qHTS for Inhibitors of mutant isocitrate dehydrogenase 1 (IDH1): qHTS; Isocitrate dehydrogenase [NADP] cytoplasmic (Homo sapiens), O75874; IDH1-R132H enzyme, NADPH consumption, diaphorase/resazurin fluorescence; Potency, µM (top dose mostly 76.6 µM), inactives show at the top dose activity change, negative = inhibition, actives largely listed as inhibitors; 0.093% of 390,000 active; also: potency is read from the fitted curve at half-maximal effect; % is scaled to controls: 0 for no effect and ±100 for the full control effect; nearly all actives have a fitted effect of over 65% in size
#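 IDH1-R132H (0.5 ug/mL dispensed) in pH 7.5 Tris buffer was preincubated 30 min with compound, then given a substrate mix of 0.016 mM NADPH and 2 mM alpha-KG for 80 min at room temperature; remaining NADPH was read by diaphorase/resazurin fluorescence.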
# Sfp inh conf: Confirmation qHTS Assay for Inhibitors of Bacillus subtilis Sfp phosphopantetheinyl transferase (PPTase) | Potency, µM (titrated, usually from 114 µM), inactives show top-dose activity change, negative = inhibition, usual class: inhibitors | Sfp PPTase enzymatic assay, qHTS titration | shares compounds with Sfp PPTase inh | 79% of 380 active | AID 2701, 2010;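 also: potency is read from the fitted curve at half-maximal effect; plate controls were uninhibited Sfp reaction for no effect and no enzyme control for full effect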
# Target sequence (Q9F4F7 whole entry, looked up): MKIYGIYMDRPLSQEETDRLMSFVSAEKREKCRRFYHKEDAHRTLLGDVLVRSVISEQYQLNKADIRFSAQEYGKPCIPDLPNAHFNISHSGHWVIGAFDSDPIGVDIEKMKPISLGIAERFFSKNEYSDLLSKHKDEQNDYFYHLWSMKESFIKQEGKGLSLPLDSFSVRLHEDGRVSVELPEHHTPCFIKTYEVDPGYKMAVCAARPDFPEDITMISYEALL
# Sfp PPTase gel: Gel-Based Assay for Inhibitors of Bacillus subtilis Sfp phosphopantetheinyl transferase (PPTase); purified Sfp, gel-based phosphopantetheinylation read-out; shares compounds with Sfp PPTase inh; 20% of 210 active; Potency, µM, hits mostly inhibitors;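 active = potency below 100 µM; inconclusive = dose-dependent response but potency above 100 µM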;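 also: band intensities scaled against SCH202676 control wells before curve fitting; potency is an IC50 for inhibitors of Sfp transfer activity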
# VDR inh confirm: qHTS for Inhibitors of the vitamin D receptor (VDR): Hit Validation in Primary Screen | shares compounds with VDR inh | VDR-coactivator inhibition assay, qHTS confirmation | Potency, µM, most hits filed as inhibitors | 89% of 840 active; also: potency is read from the fitted curve at half-maximal effect
# VDR FP fluor: qHTS for Inhibitors of the vitamin D receptor (VDR): Hit Validation using a Fluorescein Assay; shares compounds with VDR inh; VDR-coactivator binding, fluorescein fluorescence polarization; Potency, µM (highest dose often 57.1 µM), without a hit: at the top dose activity change, negative = inhibition, usual class: inhibitors; 48% of 840 active; AID 602200, 2012; also: potency is read from the fitted curve at half-maximal effect
# VDR bla reporter: qHTS for Inhibitors of the vitamin D receptor (VDR): Hit Validation using a Beta-Lactamase Assay. 23% of 840 active. VDR beta-lactamase reporter cells, FRET ratio; cells co-treated with VDR agonist LG190178. shares compounds with VDR inh. Potency, µM (highest dose often 46.1 µM), inactives show at the highest dose activity change, negative = inhibition, most hits filed as inhibitors; also: potency is read from the fitted curve at half-maximal effect; % is scaled to controls: 0 for no effect and ±100 for the full control effect
# VDR cytotox: qHTS for Inhibitors of the vitamin D receptor (VDR): Hit Validation using a Cytotoxicity Assay | Potency, µM (titrated, usually from 48.3 µM), for inactives: top-dose activity change, negative = cytotoxicity, most hits filed as cytotoxic | 18% of 840 active | shares compounds with VDR inh | AID 602204, 2012 | cytotoxicity counter-screen, cell viability, qHTS;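 also: potency is read from the fitted curve at half-maximal effect; plate controls were DMSO for no effect and high-concentration cycloheximide for full effect; nearly all actives have a fitted effect of over 75% in size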
# TbPYK inh: qHTS of Trypanosoma Brucei Inhibitors: Confirmatory Assay for Cherry-picked Compounds | shares compounds with PLK1 PBD block | recombinant TbPYK, Kinase-Glo ATP luminescence | 67% of 890 active | Potency, µM (doses to about 76.9 µM), for the others: at the highest dose activity change, negative = inhibition, hits mostly inhibitors; also: potency is read from the fitted curve at half-maximal effect; % is scaled to controls: 0 for no effect and ±100 for the full control effect; nearly all actives have a fitted effect of over 70% in size
# TbPYK orthogonal: qHTS of Trypanosoma Brucei Inhibitors: Orthogonal Assay for Cherry-picked Compounds; Potency, µM (series often up to 76.9 µM), inactives show at the top dose activity change, negative = inhibition, hits mostly inhibitors; recombinant TbPYK, ADP-Glo luminescence, 60 min; shares compounds with PLK1 PBD block; 62% of 890 active; also: potency is read from the fitted curve at half-maximal effect; % is scaled to controls: 0 for no effect and ±100 for the full control effect; nearly all actives have a fitted effect of over 75% in size
# * = called active by the depositor; i = inactive; ? = inconclusive; / = no result shown; ! = repeats disagree; [ ] = remark or other dose. Unless noted, calls follow the shape of the dose curve; as a rule, active = well fitted curve in the direction sought with a large enough effect; inconclusive = small, poorly fitted or top-dose-only effect, or another doubt; inactive = no such curve, though single readings can be large; an effect the other way counts as inactive or inconclusive.
SMILES,VDR inh,Sfp PPTase inh,PLK1 PBD block,TrxR1 inh,TrxR1 substrate,mIDH1 inhibitor,Sfp inh conf,VDR inh confirm,VDR FP fluor,VDR bla reporter,VDR cytotox,TbPYK inh,TbPYK orthogonal,others
O=C(Nc1nnc(COc2ccc(Cl)cc2)s1)c1ccco1,28µM*,7.1µM*,2.7µM*,-11%[57.1 µM],4%[57.1 µM],1%,5.9µM*,4.2*,?,-17%,-6%,/,/,
CC(NC(=O)c1sc2cc([N+](=O)[O-])ccc2c1Cl)C(C)(C)C (stereo not drawn),?,7.9µM*,1.2µM*,?,-18%,11%,0.53µM*,5.6*,3.2µM*,-8%,20%,4µM*,11µM*,Sfp PPTase gel=0.69µM*
CC(C(=O)N1CCCC1)N(c1ccc(Cl)cc1)S(C)(=O)=O (stereo not drawn),/,/,-7%,/,/,-9%,/,/,/,/,/,/,/,
CCOc1ccccc1-c1nnc2n1N=C(c1cccc(OC)c1)CS2,/,-29%,/,/,/,/,/,/,/,/,/,/,/,
COc1ccc2nc(S(=O)Cc3ncc(C)c(OC)c3C)[nH]c2c1 (stereo not drawn),89µM*!,20µM*!,24µM*,1%,10%,-11%,37µM*,2.7*,?,41%,16%,/,/,
CCOC(=O)c1ccc(N2C(=O)c3n[nH]c(C)c3C2c2ccc(C(C)C)cc2)cc1 (stereo not drawn),-13%,/,/,16%,0%,-9%,/,/,/,/,/,/,/,
CCc1c(C)sc(NC(=O)c2ccoc2C)c1C(N)=O,35µM*,11µM*,2.7µM*,-10%[57.1 µM],9%[57.1 µM],2%,8.3µM*,6.7*,?,5%,-10%,14µM*,16µM*,
N#C/C(=C/c1ccc(N2CCOCC2)o1)c1ccc(Br)cc1,35µM*,2.8µM*,17%,11µM*,-17%,7%,12µM*,/,/,/,/,?,35µM*,Sfp PPTase gel=6.2µM*
CN=c1nc(-c2ccccc2)n(-c2ccccc2)s1,50µM*,/,3µM*,?,9%[57.1 µM],-8%,0.83µM*,/,/,/,/,0.89µM*,1.8µM*,
Cc1ccnc(NC(=S)N2CCN(c3cccc(C(F)(F)F)c3)CC2)c1,-19%,2.5µM*,-7%,-7%,-8%,-9%,15µM*,/,/,/,/,2.2µM*,2.8µM*,
CCCCc1cc2c(cn1)=C(OC(=O)c1ccc(Cl)nc1)C(C)(OC(=O)CC)C(=O)C=2 (stereo not drawn),/,7%,/,/,/,/,/,/,/,/,/,/,/,
Cc1ccc2c(c1)C(N1CCCC1=O)CC(c1ccco1)N2 (stereo not drawn),-13%,40µM*,?,-44%,55%[57.1 µM],8%,26µM*,/,/,/,/,-11%,-6%,Sfp PPTase gel=i
NC(=O)Cn1c(=O)n(Cc2ccco2)c(=O)c2c3c(sc21)CCCCC3,89µM*,10µM*,?,?,-1%,5%,19µM*,/,/,/,/,?,?,
OB(O)c1csc2ccccc12,-6%,6%,/,9%,1%,/,/,/,/,/,/,/,/,
COCCNC(=O)C1(CC(C)C)C=CCN1C(=O)OC (stereo not drawn),/,25%,/,/,/,/,/,/,/,/,/,/,/,
Cc1ccc2sc(NNC(=O)C3COc4ccccc4O3)nc2c1C (stereo not drawn),-22%,?,-6%,5%,-3%,-7%,/,/,/,/,/,?,?,
c1ccc(Cc2nn3c(COc4ccccc4)nnc3s2)cc1,79µM*,14µM*,4.2µM*,-19%,-1%,12%,19µM*,24*,?,11%,28%,/,/,
CN1CCN(C(=S)c2ccc(Br)cc2)CC1,?,1.3µM*,4.2µM*,3%[57.1 µM],7%[57.1 µM],-3%,13µM*,/,/,/,/,7.1µM*,7.9µM*,
Cc1ccc(S(=O)(=O)O/N=C2\CCCc3ccccc32)cc1,4%,-1%,1%,-6%,0%,9%,/,/,/,/,/,/,/,
CCOC(=O)C1C(=O)CC(C)(O)C(C(=O)OCC)C1c1ccc(Br)o1 (stereo not drawn),0%,-24%,-7%,4%[57.1 µM],10%[57.1 µM],5%,/,/,/,/,/,?,-26%,
